Experimental data as given in PubChem BioAssay.
The source made the active and inactive calls. Unless noted, the rule behind the calls is not given here.

Assay: P. aeruginosa biofilm formation inhibitors, primary screen, strain PAO1, LB-PBS medium, absorbance 600 nm (AID 1176)
Details: P. aeruginosa PAO1 growth/biofilm, A600, 12 h; higher = more signal
Note: test concentration not given here.

z-score, inactive:
O=C1c2ccccc2[C@@]2(Cc3ccccc3N(Cc3ccccc3)C2=O)[C@H](c2ccc(CO)cc2)N1Cc1ccccc1 0.0714
CCOC(=O)C[C@H]1[C@H](OC(=O)Cc2ccc3c(c2)OCO3)[C@@H](NC(=O)c2ccccc2)c2cc(OCCCO)ccc2N1C(=O)Cc1ccc(OC)cc1 0.407
CCOC(=O)C[C@H]1[C@H](OC(=O)c2ccc(-c3ccccc3)cc2)[C@@H](NC(=O)CC(C)C)c2cc(OCCCO)ccc2N1C(=O)Cc1ccc(OC)cc1 0.35
CC(C)CNC(=O)[C@@H]1c2ccccc2C(=O)N(C2Cc3ccccc3C2)[C@H]1c1ccc(CO)cc1 0.444
C=C(COC)C(=O)CC[C@@H](OC(C)=O)c1ccc(OCCO)cc1 0.98
COCCOC(=O)N1C(=O)[C@@]2(c3cc(C#CC4(O)CCCCCC4)ccc31)[C@H](c1ccc(OCCO)cc1)N1[C@H](c3ccccc3)[C@H](c3ccccc3)OC(=O)[C@H]1[C@@H]2C(=O)N1CCCCCCC1 1.16
[N-]=[N+]=NCc1ccccc1C[C@]1(C(=O)O)COC(c2ccc(OCCCO)cc2)=N1 0.37
N[C@@H](Cc1ccccc1)Cn1cc(C2(O)CCCCC2)nn1 0.0672
Cc1ccc(F)cc1S(=O)(=O)N[C@@H]1CCN(Cc2ccc3[nH]ccc3c2)C1 -0.189
COCCOC(=O)N1C(=O)[C@@]2(c3cc(C#CC4=CCCCC4)ccc31)[C@H](c1ccccc1OCCO)N1[C@H](c3ccccc3)[C@H](c3ccccc3)OC(=O)[C@H]1[C@@H]2C(N)=O 1.06
CC1(C)OC[C@@]23C=C(Br)[C@@H](C[C@H]12)[C@@]1(CO1)C3=O -0.0582
CN1C(=O)C2C=CC(C(O)c3ccc(-c4ccccc4)s3)N(Nc3ccccc3)C2C1=O (stereo not given) 1.6
C=C(COC)/C(=C/C[C@H](OC(=O)c1ccncc1)c1ccc(OCCO)cc1)c1cc(C(=O)OC)ccc1OC -0.505
COCCn1c(C(=O)N2CCCC2)cc2c1C[C@H]1CN(C(=O)c3ccccc3)[C@@](Cc3ccccc3)(C(=O)OC)[C@@H]21 0.535
CCC[C@@H]1C=C(C(=O)OCC)[C@H](c2ccccc2)N1S(=O)(=O)c1ccc(C)cc1 0.0362
COCC(=C=CC[C@@H](O)c1cccc(OCCO)c1)C[C@@H](O)COCc1ccccc1 0.13
CC(C)[C@@H](C(=O)O)n1cc(-c2ccccc2)nn1 -0.145
CN(C)CCCCNC(=O)[C@H]1C[C@H]2C(=O)NCC(=O)N2[C@H]1c1cccc(OCCO)c1 -0.711
[N-]=[N+]=NCc1ccccc1C[C@]1(C(=O)N2CCOCC2)N=C(c2ccc(OCCCO)cc2)O[C@H]1c1ccccc1CN=[N+]=[N-] 0.948
C=CCNC(=O)[C@@H]1[C@H]2C(=O)O[C@H](c3ccccc3)[C@H](c3ccccc3)N2[C@H](c2ccccc2OCCO)[C@@]12C(=O)N(C(=O)OCCOC)c1ccc(C#CCCO)cc12 1.32
CC(C)=CCN(C(=O)C#Cc1ccccc1)[C@H](CO)c1ccccc1 -0.0218
Cc1ccccc1C(O)C1C=CC2C(=O)N(c3ccccc3)C(=O)C2N1Nc1ccccc1F (stereo not given) 1.07
C=CC[C@]1(C(=O)NCc2ccccc2)COC(c2ccc(OCCCO)cc2)=N1 -0.0025
C=C(/C(=C/C[C@@H](OC(C)=O)c1ccccc1OCCO)c1cc(C(=O)OC)ccc1OC)C(C)C 0.0478
CCCC=C(CCC)[C@@H](NS(=O)(=O)c1ccc(Cl)cc1)c1ccccc1 1.97

Assay: S. cerevisiae RM11-1a growth modifiers, primary screen, strain RM11-1a, OD600, basal, 24 h (AID 1177);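 note: cultures grown under basal conditions with no added stressor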
Details: OD600, 24 h, higher = more signal, called active from +8 up or from −8 down

z-score, inactive:
CCCCC(O)C1C=CC2C(=O)N(C)C(=O)C2N1Nc1ccccc1 (stereo not given) 1.53
O=C1C2C=CC(C(O)c3cccs3)N(Nc3ccccc3)C2C(=O)N1c1ccccc1 (stereo not given) -0.272
COC(=O)[C@@]1(Cc2ccccc2)[C@@H]2[C@@H](CC(=O)[C@H]2CC(=O)C(=O)N(C)C)CN1C(=O)c1ccccc1 1.02
CC=CC(O)C1C=CC2C(=O)N(C)C(=O)C2N1NC(=O)OC(C)(C)C (stereo not given) -0.243
CN(C)C(=O)[C@]1(Cc2ccccc2)N=C(c2ccc(OCCCO)cc2)O[C@@H]1c1ccccc1 0.597
C=CCC(OC(C)=O)[C@@H]1[C@@H](N(Cc2cccc3ccccc23)C(=O)c2ccc(-c3ccccc3)cc2)c2cc(OCCCO)ccc2N1C(=O)c1ccc2ccccc2n1 (stereo not given in full) -0.634
C=CCC(OC(C)=O)[C@@H]1[C@@H](N(Cc2ccc(-c3ccccc3)cc2)C(=O)c2ccc(-c3ccccc3)cc2)c2cc(OCCCO)ccc2N1C(=O)c1ccc2ccccc2n1 (stereo not given in full) -0.354
NC(=O)NCC#Cc1ccc2c(c1)[C@]1(C(=O)N2)[C@H](C(=O)N2CCCCCCC2)[C@H]2C(=O)O[C@H](c3ccccc3)[C@H](c3ccccc3)N2[C@@H]1c1ccc(O)cc1 0.0562
C=CCC(OC(C)=O)[C@@H]1[C@@H](N(Cc2ccc(-c3cccc(C(F)(F)F)c3)o2)C(=O)Cc2ccc(F)cc2)c2cc(OCCCO)ccc2N1C(=O)c1ccc2ccccc2c1 (stereo not given in full) -0.423
O=C1C2C=CC(C(O)c3ccc([N+](=O)[O-])cc3)N(Nc3ccccc3)C2C(=O)N1c1ccccc1 (stereo not given) -0.453
O=C1c2ccccc2[C@@]2(Cc3ccccc3N(Cc3ccccc3)C2=O)[C@H](c2ccc(CO)cc2)N1Cc1ccccc1 -0.153
CCOC(=O)C[C@H]1[C@H](OC(=O)Cc2ccc3c(c2)OCO3)[C@@H](NC(=O)c2ccccc2)c2cc(OCCCO)ccc2N1C(=O)Cc1ccc(OC)cc1 -1.86
CCOC(=O)C[C@H]1[C@H](OC(=O)c2ccc(-c3ccccc3)cc2)[C@@H](NC(=O)CC(C)C)c2cc(OCCCO)ccc2N1C(=O)Cc1ccc(OC)cc1 -0.154
CC(C)CNC(=O)[C@@H]1c2ccccc2C(=O)N(C2Cc3ccccc3C2)[C@H]1c1ccc(CO)cc1 -1.09
C=C(COC)C(=O)CC[C@@H](OC(C)=O)c1ccc(OCCO)cc1 0.423
COCCOC(=O)N1C(=O)[C@@]2(c3cc(C#CC4(O)CCCCCC4)ccc31)[C@H](c1ccc(OCCO)cc1)N1[C@H](c3ccccc3)[C@H](c3ccccc3)OC(=O)[C@H]1[C@@H]2C(=O)N1CCCCCCC1 2.11
[N-]=[N+]=NCc1ccccc1C[C@]1(C(=O)O)COC(c2ccc(OCCCO)cc2)=N1 -0.163
N[C@@H](Cc1ccccc1)Cn1cc(C2(O)CCCCC2)nn1 -0.507
Cc1ccc(F)cc1S(=O)(=O)N[C@@H]1CCN(Cc2ccc3[nH]ccc3c2)C1 -0.773
COCCOC(=O)N1C(=O)[C@@]2(c3cc(C#CC4=CCCCC4)ccc31)[C@H](c1ccccc1OCCO)N1[C@H](c3ccccc3)[C@H](c3ccccc3)OC(=O)[C@H]1[C@@H]2C(N)=O 0.486
CC1(C)OC[C@@]23C=C(Br)[C@@H](C[C@H]12)[C@@]1(CO1)C3=O 0.617
CN1C(=O)C2C=CC(C(O)c3ccc(-c4ccccc4)s3)N(Nc3ccccc3)C2C1=O (stereo not given) 0.0727
C=C(COC)/C(=C/C[C@H](OC(=O)c1ccncc1)c1ccc(OCCO)cc1)c1cc(C(=O)OC)ccc1OC -0.402
COCCn1c(C(=O)N2CCCC2)cc2c1C[C@H]1CN(C(=O)c3ccccc3)[C@@](Cc3ccccc3)(C(=O)OC)[C@@H]21 1.41
CCC[C@@H]1C=C(C(=O)OCC)[C@H](c2ccccc2)N1S(=O)(=O)c1ccc(C)cc1 1.84
COCC(=C=CC[C@@H](O)c1cccc(OCCO)c1)C[C@@H](O)COCc1ccccc1 -2.24
CC(C)[C@@H](C(=O)O)n1cc(-c2ccccc2)nn1 -0.618
CN(C)CCCCNC(=O)[C@H]1C[C@H]2C(=O)NCC(=O)N2[C@H]1c1cccc(OCCO)c1 1.06
[N-]=[N+]=NCc1ccccc1C[C@]1(C(=O)N2CCOCC2)N=C(c2ccc(OCCCO)cc2)O[C@H]1c1ccccc1CN=[N+]=[N-] 2.39
C=CCNC(=O)[C@@H]1[C@H]2C(=O)O[C@H](c3ccccc3)[C@H](c3ccccc3)N2[C@H](c2ccccc2OCCO)[C@@]12C(=O)N(C(=O)OCCOC)c1ccc(C#CCCO)cc12 2.15
CC(C)=CCN(C(=O)C#Cc1ccccc1)[C@H](CO)c1ccccc1 3.26
Cc1ccccc1C(O)C1C=CC2C(=O)N(c3ccccc3)C(=O)C2N1Nc1ccccc1F (stereo not given) 0.362
C=CC[C@]1(C(=O)NCc2ccccc2)COC(c2ccc(OCCCO)cc2)=N1 0.02
C=C(/C(=C/C[C@@H](OC(C)=O)c1ccccc1OCCO)c1cc(C(=O)OC)ccc1OC)C(C)C 0.508
CCCC=C(CCC)[C@@H](NS(=O)(=O)c1ccc(Cl)cc1)c1ccccc1 -0.233
